Bioassay records (PubChem)
TTR transcr act: TTR transcription activation, primary screen | SH-SY5Y TTR promoter Gaussia luciferase, luminescence; 100% = recombinant luciferase protein wells | activation, % at 16.7 µM | 92,000 tested, 1.3% active | AID 1117267;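 active = activation above the mean of all tested compounds plus 3 SD, cut at about 9.5% in these data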;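 note: cells exposed to compounds for one day before reading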
HuH7 TTR inh: decreases TTR transcription in HuH7 cells in activator counter-screen. 1,100 tested, 4% active. HuH7 TTR promoter-Gaussia luciferase reporter, luminescence. AID 1117279. shares compounds with TTR transcr act. inhibition, % at 16.7 µM;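 active = average inhibition above the solvent-only control wells' mean plus 3 SD, cut at about 15% in these data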;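 note: inhibitors lower well luminescence so higher value means more inhibition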
TTR up confirm: human TTR transcription activation, confirmation | AID 1117280 | activation, % at 16.7 µM | 1,100 tested, under 10 active | SHSY5Y TTR promoter Gaussia luciferase, luminescence; 100% = purified Lucia enzyme wells, no cells | shares compounds with TTR transcr act;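 active = mean activation above a set limit taken from the earlier primary screen, cut at about 11% in these data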
Of the large screens only hits and unclear results are named; the others gave an inactive call (follow-up assays come after a bar, where shown). The full list was thinned out, with hits kept by preference.

COc1cccc(/C=N/NC(=O)c2cc(C34CC5CC(CC(C5)C3)C4)[nH]n2)c1	TTR transcr act 17 | HuH7 TTR inh inactive | TTR up confirm inactive
CC1=NN(c2ccccc2)C(=O)/C1=C/c1cccc(C)c1	none
COCCn1cnc2c1c(=O)n(CC(=O)Nc1cc(C)on1)c(=O)n2Cc1ccccc1	TTR transcr act 16 | HuH7 TTR inh inactive | TTR up confirm inactive
O=C(Cn1c(C(=O)N2CCN(C3CCCCC3)CC2)cc2sccc21)c1ccccc1	none
O=C1CCN(c2ncccc2[N+](=O)[O-])CC1	TTR transcr act 12 | HuH7 TTR inh inactive | TTR up confirm inactive
O=C(NCCCc1ccccc1)c1cccc(NC(=O)c2ccccc2)c1	none
Cc1ccc(SCc2cc(-c3ccc(Cl)cc3)on2)cc1	none
Cc1ccccc1N1CCN(C2CCCN(C(=O)c3ccc(Cl)s3)C2)CC1 (stereo not drawn)	none
Cn1cnnc1SCC(=O)Nc1ccc(Oc2ccccc2)cc1	none
C[C@H](NS(=O)(=O)c1ccccc1)C(=O)N1CCN(C(c2ccccc2)c2ccccc2)CC1	none
CCOc1ccc(N2C(=O)CC(NCCc3ccncc3)C2=O)cc1 (stereo not drawn)	none
CC(C)(C)OC(=O)C[C@@H]1C/C=C\C[C@@H](CC(=O)N(CCO)Cc2ccccc2)C(=O)NC[C@H](c2ccccc2)OC1=O	none
CC1(C)C(CO)=CC(=O)C2=C1SCC(=O)N2	TTR transcr act 11 | HuH7 TTR inh inactive | TTR up confirm inactive
COCCCNC(=O)/C=C/[C@H]1O[C@@H](n2cnc3c(NC(=O)c4ccccc4)ncnc32)[C@H](O)[C@@H]1O	none
COc1ccc2cc(-c3[nH]ncc3CN3C[C@@H]4CCC[C@H]3C4)ccc2c1	none
O=C(COC(=O)c1cc2ccccc2cc1O)NC(=O)NCc1ccco1	none
Cc1nnc(SCc2ccc(Cl)cc2)nc1/C=C/N(C)C	TTR transcr act 9.7 | HuH7 TTR inh 17 | TTR up confirm inactive
Cc1nccn1CC(O)COc1ccc(Cl)cc1Cl (stereo not drawn)	none
c1ccc(-c2nc(N3CCOCC3)c3ccccc3n2)nc1	none
CCCCn1nnnc1C(c1ccccc1)N1CCN(c2ccc(C(F)(F)F)cn2)CC1 (stereo not drawn)	none
CC(C)C(=O)Nc1cccc(-c2nc3ncccc3o2)c1	TTR transcr act 14.7 | HuH7 TTR inh inactive | TTR up confirm inactive
O=C(CC1C(=O)NCCN1Cc1cccc(Oc2ccccc2)c1)NCC1CCOCC1 (stereo not drawn)	none
Cc1cccc2c1CC(C)(C)N=C2C1=C(O)CC(C)(C)CC1=O	none
COc1cc([N+](=O)[O-])c(OC)cc1SCc1n[nH]c(=S)n1-c1ccc(C)cc1	none
O=C(NCCc1c[nH]c2ccccc12)c1cnccn1	none
Cc1nc(C)c(-c2ccc(SCc3ccc(Cl)cc3)nn2)s1	none
COc1ccc(CCN(C)CC(O)COC(c2ccc(F)cc2)c2ccc(F)cc2)cc1OC (stereo not drawn)	none
CC(C)OP(=O)(OC(C)C)C(O)c1ccc2c(c1)OCO2 (stereo not drawn)	none
CC(=O)c1c(O)c(C)c(O)c2c1OC1=Cc3c(c(C)nn3-c3ccccc3)C(=O)C12C (stereo not drawn)	none
CC1(c2nnc(-c3cccc(Cl)c3)o2)CC(c2cccc(F)c2)=NO1 (stereo not drawn)	none
COc1ccc(C(CC(=O)O)NC(=O)c2cc3cc(Br)ccc3oc2=O)cc1OC (stereo not drawn)	none
Cc1ccccc1CN1CCCCC(NC(=O)c2ccc(F)cc2)C1=O (stereo not drawn)	none
CCOc1ccc(C(=O)Nc2cccc(C(=O)O)c2C)cc1Cl	none
O=C(CN1C(=O)NC2(CCCCC2)C1=O)Nc1ccc(F)cc1	none
Cc1ccc(C(=O)Nc2c[nH]c(=O)[nH]c2=O)cc1	none
CC1CN(C2CCCCC2)C(=S)NC1=O (stereo not drawn)	none
COc1ccc(Cl)cc1C(=O)NNC(=O)COC(=O)c1cccs1	TTR transcr act 10 | HuH7 TTR inh inactive | TTR up confirm inactive
Cc1cc(C)n2nc(C(=O)OCC(=O)c3ccccc3)nc2n1	none
O=[N+]([O-])c1cccnc1N1CCOCC1	none
O=C(N/N=C/C=C/c1ccccc1)c1cc(C2CC2)[nH]n1	none
CCOC(=O)C(=O)N(Nc1ccc(C)cc1)c1ccc(C)cc1	none
O=C(NCCc1ccccc1)OCc1cn(Cc2cc(F)cc(F)c2)nn1	none
O=C(N/N=C/C=C/c1ccccc1)c1n[nH]c2c1CCC2	TTR transcr act 11 | HuH7 TTR inh inactive | TTR up confirm inactive
FC(F)(F)c1ccccc1-n1c(-c2cnccn2)n[nH]c1=S	none
Cc1cccc(C(=O)NNC(=O)c2ccccc2C)c1	none
COc1ccc(/C=N/NC(=O)C(N)=O)c(OC)c1OC	TTR transcr act 13 | HuH7 TTR inh inactive | TTR up confirm inactive
COCCNC(=O)CN(CC1CCCO1)C(=O)CCC(=O)Nc1ccccn1 (stereo not drawn)	TTR transcr act 16 | HuH7 TTR inh inactive | TTR up confirm inactive
CC(=O)OCCN(C)c1cc(SC(C)C)c2nonc2c1[N+](=O)[O-]	TTR transcr act 17.8 | HuH7 TTR inh inactive | TTR up confirm inactive
CCS(=O)(=O)N1Cc2ccccc2CC1C(=O)OCC(=O)Nc1ccc(SC(F)F)cc1 (stereo not drawn)	none
Cc1cccc(N2CC(C(=O)Nc3nnc(SCCC4OCCO4)s3)CC2=O)c1 (stereo not drawn)	none
CCOC(=O)c1ccc(NC(=O)c2cccc(C)c2[N+](=O)[O-])cc1	none
Cc1coc2cc3oc(=O)cc(C)c3cc12	none
CCOC(=O)[C@]12CCCC=C1N(Cc1ccc(OC)cc1)C(=O)[C@@H]2CC(=O)N1CCSCC1	none
c1ccc(-c2nnc(-c3ccccn3)c(-c3ccccn3)n2)nc1	none
O=C(Nc1ccon1)C12CC3CC(C1)CC(n1cnc([N+](=O)[O-])n1)(C3)C2	none
Cc1cc(C)n2ncc(C(=O)Nc3ccc4c(c3)OCO4)c2n1	none
O=C1c2ccccc2C(=O)N1CC#CCN1CCN(C(c2ccccc2)c2ccccc2)CC1	TTR transcr act 11
COc1ccc(Sc2nnc(-c3ccccc3)cc2C#N)cc1	TTR transcr act 10 | HuH7 TTR inh inactive | TTR up confirm inactive
C=CCn1cc(C(=O)NCc2ccc3c(c2)OCO3)c(=O)c2cc(S(=O)(=O)N(CC)CC)ccc21	none
C=CCNC(=S)NN=C1CCCCCCC1	none
CC(=O)c1cnc(Nc2cccc(Cl)c2Cl)s1	none
c1ccc(-c2ccc(-c3ccccn3)s2)nc1	none
CCN1C(=O)C(F)(CC)C(=O)c2ccccc21 (stereo not drawn)	none
Cc1cccc(C(=O)NCC(=O)N2CCOCC2)c1	none
Nc1c(C(=O)NCc2ccccc2)nnn1Cc1ccccc1	none
CC(C)CC(c1nnnn1Cc1ccco1)N1CCN(C2CCCC2)CC1 (stereo not drawn)	none
Cc1ccc(CC(=O)NCc2ccc(F)cc2)cc1	none
CCOc1ccc(-c2nc(C)c(C(C)=O)n2O)cc1	none
Cc1ccc(OCc2nnc(SCC(=O)O)n2-c2ccccc2)cc1	none
Cc1cccc2cc(COC(=O)c3cccs3)c(=O)[nH]c12	none
CCc1cccc(C)c1NC(=O)CN1C(=O)NC(CCc2ccccc2)C1=O (stereo not drawn)	TTR transcr act 15 | HuH7 TTR inh inactive | TTR up confirm inactive
COc1cc(O)c([C@@H](CC(=O)N2CC(C)CC(C)C2)c2ccc3c(c2)OCO3)c(OC)c1 (stereo partly drawn)	none
CCC(C)[C@H](NC(=O)[C@@H]1CSC2c3ccccc3C(=O)N21)C(=O)NC1CCCC1 (stereo partly drawn)	none
O=C1NC(=O)N(C2CCCCC2)CC1Br (stereo not drawn)	TTR transcr act 25.0 | HuH7 TTR inh inactive | TTR up confirm inactive
O=C(N=Nc1c(O)[nH]c2ccccc12)c1cc(-c2cccs2)[nH]n1	none
